# Legend:
# Assay in all cases: PBM binding z-score (relative to random genomic background probes); higher = stronger binding; sequences stand for … in GC…GCGATTGACAGCGTAGAATGAAGG
# [1] = test system: FXR:RXRa (NR concentration 270 nM, RXRa partner concentration 90 nM)
# Outline: (§1)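 Ligand-free nuclear receptor dimers were bound for 1 h to custom Agilent 4×180K protein-binding microarrays. Detection used antibodies against each partner (one per run). Binding z-scores rest on regression-normalized fluorescence, with random background probes as the reference.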
# [2] = test system: LXRa:RXRa (NR concentration 270 nM, RXRa partner concentration 90 nM)
# Outline: as §1
# [3] = test system: LXRa homodimer (NR concentration 270 nM)
# Outline: as §1
# [4] = test system: LXRb:RXRa (NR concentration 270 nM, RXRa partner concentration 90 nM)
# Outline: as §1
# [5] = test system: LXRb homodimer (NR concentration 270 nM)
# Outline: as §1
# [6] = test system: PPARa:RXRa (NR concentration 270 nM, RXRa partner concentration 90 nM)
# Outline: as §1
# [7] = test system: PPARg:RXRa (NR concentration 180 nM, RXRa partner concentration 90 nM)
# Outline: as §1
# [8] = test system: PPARg:RXRa 270nM:90nM, anti-RXR (NR concentration 270 nM, RXRa partner concentration 90 nM)
# Outline: as §1
# [9] = test system: PPARg:RXRa 30nM:10nM, anti-RXR (NR concentration 30 nM, RXRa partner concentration 10 nM)
# Outline: as §1
# [10] = test system: PPARg:RXRa 90nM:30nM, anti-RXR (NR concentration 90 nM, RXRa partner concentration 30 nM)
# Outline: as §1
# [11] = test system: PPARg:RXRa DBDmut IVT, anti-RXR (DBD mutation: RXRa K156A/R161A, NR concentration 270 nM, RXRa partner concentration 90 nM)
# Outline: as §1
# [12] = test system: PPARg:RXRa IVT, anti-PPARg (NR concentration 270 nM, RXRa partner concentration 90 nM)
# Outline: as §1
# [13] = test system: PPARg DBDmut:RXRa IVT, anti-PPARg (DBD mutation: PPARg1 K132A/R137A, NR concentration 270 nM, RXRa partner concentration 90 nM)
# Outline: as §1
# [14] = test system: PPARg DBDmut IVT, anti-PPARg (DBD mutation: PPARg1 K132A/R137A, NR concentration 270 nM)
# Outline: as §1
# [15] = test system: PPARg homodimer (NR concentration 180 nM)
# Outline: as §1
# [16] = test system: PXR:RXRa (NR concentration 270 nM, RXRa partner concentration 90 nM)
# Outline: as §1
# [17] = test system: PXR homodimer (NR concentration 270 nM)
# Outline: as §1
# [18] = test system: RARa:RXR (NR concentration 270 nM, RXRa partner concentration 90 nM)
# Outline: as §1
# [19] = test system: RARa homodimer (NR concentration 270 nM)
# Outline: as §1
# [20] = test system: RARb:RXRa (NR concentration 270 nM, RXRa partner concentration 90 nM)
# Outline: as §1
Sequence,PBM binding z-score [1],PBM binding z-score [2],PBM binding z-score [3],PBM binding z-score [4],PBM binding z-score [5],PBM binding z-score [6],PBM binding z-score [7],PBM binding z-score [8],PBM binding z-score [9],PBM binding z-score [10],PBM binding z-score [11],PBM binding z-score [12],PBM binding z-score [13],PBM binding z-score [14],PBM binding z-score [15],PBM binding z-score [16],PBM binding z-score [17],PBM binding z-score [18],PBM binding z-score [19],PBM binding z-score [20]
CTCCCAAGGTGAACAAGGTCGTTGATTACTATTC,1.08,1.47,0.177,1.84,-0.42,2.36,0.575,1.07,0.0592,0.823,1.99,2.07,-0.441,-0.154,0.903,2.42,1.92,2.14,-0.0783,2.03
CCAGGCAGGTGAGAAGGTAACTCAGCCTCGATTA,-0.311,-0.32,-0.49,-0.277,-0.875,0.473,0.238,0.813,-0.448,0.0901,0.637,0.291,-1.38,-1.33,-0.318,-0.256,-0.513,-0.0086,-0.442,0.36
ACTCGGAGGACAAAGTTCAGAGCTACGCCAGTGA,1.48,1.83,1.79,0.868,-0.232,2.82,4.04,5.27,3.37,5.49,0.00289,1.33,-0.512,-0.633,1.27,1.98,1.2,1.47,0.278,2.97
CTCGAAAGGTCGTGCTCAGGTGAGAATACCAAAC,5.2,3.74,0.081,3.51,0.321,4.86,2.81,3.77,1.19,2.44,0.69,1.89,0.151,0.41,2.63,3.35,0.0262,4.6,0.317,3.93
ATCTCTAGGTAACCAAGTTCACTGAATGCCGAAC,0.969,1.87,2,1.58,1.09,2.25,1.1,1.54,0.634,1.2,3.89,3.32,0.487,1.47,1.17,3.1,3.34,1.64,0.615,1.9
ACATGTAGGTTAAGGGTCATTCAGGTTGGTTCGC,5.47,4.89,3.12,4.5,1.95,6.02,11.1,9.37,8.78,11,6.63,7.34,4.14,3.37,4.52,5.46,2.78,5.86,2.44,3.53
GCGGCTAGGTCAGGTTGGTCAGCTAACGGGTACG,1.14,0.573,-0.172,0.648,-0.613,1.33,0.166,0.609,-0.687,0.275,1.28,1.36,-1.08,-0.633,0.749,0.325,-0.293,0.825,-0.0979,3.26
ACTCGGAGGACAAAGGTCAGAGCGACGCCAGTGA,4.14,4.3,1.14,3.61,0.216,4.97,7.85,6.9,5.06,7.27,0.874,3.53,-0.107,-0.757,3.73,4.04,0.438,4.89,0.829,4.57
TCTAGCAGGCCAGAGGGTCACTCAGGAGGTACGG,1.25,1.15,-0.544,0.792,-1.23,2.35,1.43,2.66,2,2.55,1.15,0.889,-0.476,-0.637,0.195,1.35,-0.32,2.12,-0.425,2.28
TAGCCTAGCTCATGCGGGCCAGTATAGTGTCGGC,-2.69,-1.21,-0.957,-1.4,-1.43,-1.23,-0.395,-1.21,-0.899,-0.925,-0.92,-0.527,-0.361,-0.899,-1.61,-1.02,-0.998,-1.04,-0.996,-1.16
CGTCCAAGGTCAGAGAGGTCAGTGCATGCCGAGT,5.87,4.93,3.33,4.41,0.554,4.76,3.48,4.37,0.807,2.76,3.03,3.39,-0.458,-1.04,4.89,5.91,11.5,5.08,1.45,5.17
CGAACGAGGTCAAGGACAGTGAATCTCCGCACGC,7.55,5.54,0.753,4.4,0.542,5.95,7.29,6.61,3.39,5.65,5.22,5.6,0.997,-0.199,2.14,4.9,0.979,5.15,0.619,5.24
ATCGAGAGGTCGACGAGGTGAGTATACACCGTTT,3,2.28,-0.165,1.65,-0.204,3.36,1.95,2.03,0.529,1.52,0.355,1.71,-0.00601,0.563,0.663,2.43,0.615,2.84,-0.215,2.8
CTCGAAAGGTCGGTTGAGTTGAGTATACGGATAA,2.22,1.48,0.18,1.5,-0.0298,2.27,0.295,0.792,0.314,0.857,0.55,0.513,0.723,0.673,1.04,3.89,0.374,1.81,0.0679,2.71
TAGCCTAGGTCATTCAGGGGCCATTATAGAAAGC,4.21,4.32,1.34,3.81,1.44,3.96,2.32,2.45,0.349,1.57,1.86,3.06,0.753,0.98,2.02,3.3,0.128,3.79,0.894,3.98

# From the supplement of paper PMC6555819
